112 compounds from PubChem BioAssay AID1117361 (Southern Research Institute, 2015) can be followed below.

Among all 3,600 compounds or so, about 900 (25%) were called active. No rule for the calls is given here. A selection follows. Entries with a potency or affinity are not part of this list.

In the experiment the target is Protein Tat (Human immunodeficiency virus type 1 group M subtype B (isolate HXB2)) (UniProt P04608). Description: HIV-1 Tat–TAR interaction blockers – biochemical, fluorescence polarization, FAM-labeled TAR RNA, counter-screen for Vif-APOBEC3G degradation inhibitor project, dose response (AID 1117361). To be noted: Tat-TAR RNA binding; series mostly up to 100 µM. For orientation: Fluorescence polarisation rises when a labelled molecule tumbles more slowly, as on binding a larger partner.
As to `Cc1nn(-c2c(Cl)cc(Cl)cc2Cl)c(=O)c2ccccc12`, the compound was called inactive.
In the case of `CC(Sc1nnnn1-c1ccccc1)C(=O)Nc1ccc(Cl)cn1` (configuration not stated), the compound was called inactive.
As for `O=C(CN1C(=O)C2CC=CCC2C1=O)OCCN1C(=O)c2ccccc2C1=O` (configuration not stated), the entry is “inactive [at 50 µM]”.
As to `Cc1ccc(CCNC(=O)C2CCC(=O)N2C2CCCC2)cc1` (configuration not stated), the outcome was inactive.
As to `Cc1c(NS(=O)(=O)c2cccc(C(=O)NCc3ccncc3)c2)c(=O)n(-c2ccccc2)n1C`, the compound was called inactive.
For `O=S(=O)(NCc1ccccc1Cl)c1cnc[nH]1` the value was “inactive”.
For the compound `CNC(=S)N(Cc1ccc(OC)cc1)C1CC(=O)N(c2ccc(Cl)cc2)C1=O` (configuration not stated), the compound was called inactive.
On to `CCCC(=O)NNC(=O)Nc1ccccc1`, for which the call was inactive.
In the case of `CCN1CCN(Cc2ccc(NC(=O)Nc3ccccc3)cc2)CC1`, the call was inactive.
In the case of `COc1ccc2cc(C(=O)Nc3ccc(O)cc3)sc(=O)c2c1OC`, the call was inactive.
For `O=C(NCC1CCCO1)c1c(O)c2c([nH]c1=O)CCCC2` (configuration not stated) the value was “inactive”; for `CC[n+]1c(/C=C2\C=C(C)CC(C)(C)C2)sc2ccccc21`, “inactive”; for `CCC(C)NC(=O)CSc1ccc(S(=O)(=O)N2CCN(Cc3ccccc3)CC2)cn1` (configuration not stated), “inactive”.
Turning to `Cc1csc(NC(=O)CCSCCc2ccccn2)n1`, the result was inactive.
With `CCOc1ccc(NC(=S)/C(=C(\[O-])c2ccc(C)c([N+](=O)[O-])c2)[n+]2ccccc2)cc1`, the compound was classed as inactive.
For `C=C(C)COc1ccc2c(C)c(C)c(=O)oc2c1OCC(=C)C`, the compound was classed as inactive.
For `COc1ccc(NC(=O)CN(C)S(=O)(=O)c2ccc3c(c2)CCC(=O)N3)c(OC)c1` the value was “inactive”; for `CCC(Sc1nc2c(c(=O)n1CC)SC(C)C2)C(=O)OC` (configuration not stated), “inactive”; for `Cn1c(SCC(=O)N2CCCC2)nc2ccccc2c1=O`, “inactive”.
For the compound `CC(=O)NCCn1c(SCC(=O)Nc2ccc(C)cc2)nc2ccccc2c1=O`, the call was inactive.
With `Cc1noc(NS(=O)(=O)c2ccc(NC(=O)CSc3nnc(-c4ccccc4)n3C3CCCCC3)cc2)c1C`, the result was inactive.
As to `Cc1nc(NCc2ccccc2)c2cc[nH]c2n1`, the call was inactive.
As to `Cc1cc(C)n(CC(O)CN2c3ccccc3Sc3ccccc32)n1` (configuration not stated), the call was inactive.
For the compound `CC1CCCCN1Cc1ccc(N(C)C)cc1` (configuration not stated), the call was inactive.
For `O=C(NN=C1CCCC1)C(=O)Nc1cccc(C(F)(F)F)c1` the value was “inactive”; for `O=C(Nc1cccc(C(F)(F)F)c1)c1cccnc1NCCc1ccccc1`, “inactive”; for `O=C(Nc1ccccc1)c1ccc2nc(-c3ccco3)c(-c3ccco3)nc2c1`, “inactive”.
Take `Cc1ccc(C(=O)Nc2cccnc2)cc1NC(=O)c1ccco1`: the compound was classed as inactive.
Take `COC(=O)C1=C(C)Nc2ncnn2C1c1ccc(OC(=O)c2ccccc2)cc1` (configuration not stated): the result was inactive.
On to `CC(=O)c1ccccc1NC(=O)COC(=O)CN1C(=O)C2CCCCC2C1=O` (configuration not stated), for which the outcome was inactive.
For `COCCn1c(-c2ccc(OC)cc2)nc2ccccc21` the value was “inactive”.
Consider `N#Cc1cn(CCOc2ccccc2F)c2ccccc12`, for which the call was inactive.
Turning to `Cc1ccc(C(=O)N2c3ccc(F)cc3CCC2C)o1` (configuration not stated), the result was inactive.
Turning to `COC(=O)COc1ccc(S(=O)(=O)NCc2ccco2)cc1Cl`, the result was inactive.
Take `CC(Cc1c[nH]c2ccccc12)C(=O)NCc1ccco1` (configuration not stated): the compound was called inactive.
For `CN(C)CCNc1oc(COc2ccc(Cl)cc2)nc1C#N`, the call was inactive.
With `O=C(NNC(=O)c1cc(OCC(F)(F)F)ccc1OCC(F)(F)F)c1cccc(C(F)(F)F)c1`, the compound was classed as inactive.
Regarding `Cc1cc(-n2c(C)cc(C(=O)COC(=O)CN=C3NS(=O)(=O)c4ccccc43)c2C)no1`, the call was inactive.
Consider `O=C1CCCC2=C1C(c1ccsc1)CC(=O)N2c1ccccc1` (configuration not stated), for which the call was inactive.
As for `COC(=O)C1(C(=O)OC)NOC2C(=O)N(c3ccccc3)C(=O)C21` (configuration not stated), the entry is “inactive”; as for `O=C(c1cccc(S(=O)(=O)N2CCCC2)c1)N1CCOCC1`, “inactive”; as for `COc1ccc(OCCOC(=O)c2cc(S(=O)(=O)N3CCOCC3)c(Cl)cc2Cl)cc1`, “inactive”.
Regarding `COc1ccc(CN2CCSCC2)cc1C`, the compound was called inactive.
As for `O=[N+]([O-])c1c(Nc2ccccc2O)cc(Cl)c2nonc12`, the entry is “inactive”; as for `CN(CCO)c1cc(Sc2nc3ccccc3s2)c2nonc2c1[N+](=O)[O-]`, “inactive”; as for `O=C(O)c1cc(Nc2cc(Cl)c3nonc3c2[N+](=O)[O-])ccc1O`, “inactive”.
Take `CCC(=O)OCCNc1cc(Sc2nc3ccccc3[nH]2)c2nonc2c1[N+](=O)[O-]`: the result was inactive.
Take `C=CCSc1nnc(-c2ccc(Cl)cc2Cl)o1`: the compound was classed as inactive.
For `O=C1N=NC2=C1c1c3ccccc3c(O)n1CC2` the value was “inactive”; for `N#CC1=C(Nc2ccccc2)SC=C(c2ccc(Br)cc2)N=C1N1CCOCC1`, “inactive”; for `Cc1onc(-c2ccccc2Cl)c1C(=O)N1CCN(c2cccc(Cl)c2)CC1`, “inactive”.
On to `CC(NC(=O)CN(C)Cc1nc2ccccc2c(=O)[nH]1)c1ccccc1` (configuration not stated), for which the compound was classed as inactive.
In the case of `COc1ccc(CC(=O)OCn2nnc3ccccc3c2=O)cc1`, the result was inactive.
For `Cc1ccc(CNC(=O)C2CCCN(S(=O)(=O)c3cnc[nH]3)C2)cc1` (configuration not stated) the value was “inactive”; for `COCCn1c(SCC(=O)N2CCC(C)CC2)nc2ccccc2c1=O`, “inactive”.
As for `COc1ccc(/C=N/NC(=O)CNc2n[nH]c(=O)[nH]c2=O)cc1OC`, the entry is “inactive”.
As for `O=C(Nc1nc2n(n1)C(c1ccccc1)CC(c1ccc(Cl)cc1)N2)c1ccco1` (configuration not stated), the entry is “inactive”; as for `Cc1nc2nc(-c3ccccc3)cn2nc1C`, “inactive”; as for `COc1cccc(-c2nc3cc(C)ccc3o2)c1`, “inactive”.
`CON(c1nc(N(C)C)nc(N(C)C)n1)S(=O)(=O)c1ccccc1Cl`: the outcome was inactive.
With `O=S(=O)(c1ccc(Cl)s1)N1CCN(Cc2ccccc2)CC1`, the result was inactive.
As to `O=C(Cn1nc(-c2ccc(Cl)cc2)ccc1=O)NCc1ccc2c(c1)OCO2`, the compound was called inactive.
As for `CC1CCN(Cc2cnc(Cl)s2)CC1`, the entry is “inactive”; as for `CCCCSc1nc2sc3c(c2c(=O)[nH]1)CCC3`, “inactive”; as for `CCn1c(SCC(=O)OC)nc2sc3c(c2c1=O)CCC3`, “inactive”.
As for `Cc1nn(C)cc1CNC(=O)C1C2CCC(C2)C1C(=O)O` (configuration not stated), the entry is “inactive”; as for `CCN1C(=O)CS/C1=C(\C#N)S(=O)(=O)c1ccccc1`, “inactive”; as for `Clc1ccc(CSCCc2ccncc2)cc1`, “inactive”.
As for `COC1=C(Br)C(=O)c2nc(C)ccc2C1=O`, the call was inactive.
Turning to `COC1=C(N)C(=O)c2nc(C)ccc2C1=O`, the compound was classed as inactive.
Regarding `CCOC(=O)C1(Cc2ccc(OC)cc2)CCN(C(=O)Cc2cccnc2)CC1`, the compound was called inactive.
As to `COC(=O)C(Cc1c[nH]c2ccccc12)NC(=O)C(C)C` (configuration not stated), the compound was called inactive.
For `Cc1ccc(CNC(=O)CCC2CCCN(Cc3cc4ccccc4o3)C2)o1` (configuration not stated) the value was “inactive”.
On to `Cc1ccc(CCNC(=O)C2CCCN(S(=O)(=O)c3c(C)noc3/C=C/N(C)C)C2)cc1` (configuration not stated), for which the compound was called inactive.
As for `Cc1ccc(S(=O)(=O)c2c(N)n(NC(=O)C3CC3)c3nc4ccccc4nc23)cc1`, the entry is “inactive”.
As for `Cc1ccc(C)c(CN2C(=O)C(C)Oc3ccc(C)cc32)c1` (configuration not stated), the entry is “inactive”; as for `CC1(C)Cc2c(c(=S)nc(-c3ccccc3)n2CCCN2CCOCC2)CO1`, “inactive”.
For the compound `C=CCN=c1scc(C)n1/N=C/c1ccc(O)c(O)c1`, the result was inactive.
For the compound `COc1ccc(Cl)cc1N(CC(=O)Nc1ccc2c(c1)OCO2)S(C)(=O)=O`, the compound was classed as inactive.
As to `COC(=O)c1cccc(NC(=O)NC2CCCN2S(=O)(=O)c2ccc(Cl)cc2)c1` (configuration not stated), the compound was classed as inactive.
As for `CS(=O)(=O)N(C(=O)NC(=O)NC1CCS(=O)(=O)C1)C1CCCCC1` (configuration not stated), the compound was classed as inactive.
As for `COc1ccc(C2CC(=O)Nc3cc(C)c(C)cc32)c(OC)c1OC` (configuration not stated), the entry is “inactive”; as for `CC(C(=O)N1CCOCC1)(c1ccccc1)c1ccccc1`, “inactive”; as for `CC(=O)c1ccc(Nc2nc(=O)c3cccnc3s2)cc1`, “inactive”.
With `CN(C)c1ccc(C=c2c3cc([N+](=O)[O-])ccc3n3c2cc(-c2ccccc2)[n+]3C)cc1`, the result was inactive.
For `NNC(=S)Nc1ccc(Cl)cc1`, the outcome was inactive.
As for `CC(=O)c1ccc(N2CCN(C(=O)c3ccc4c(c3)OCO4)CC2)cc1`, the entry is “inactive”.
As to `O=C(NCCS(=O)CCNC(=O)C(F)(F)F)C(F)(F)F`, the outcome was inactive.
For `Cc1onc(-c2ccccc2)c1C(=O)NCC1COc2ccccc2O1` (configuration not stated) the value was “inactive”; for `CC(=O)Cc1nsc(Nc2ccc3c(c2)OCCO3)n1`, “inactive”.
As for `O=C(NN(C(=O)c1ccccc1)c1ccccc1)c1ccccc1`, the entry is “inactive”; as for `CC(NC(=O)C1C(=O)N(CCO)C2(C)CC1c1ccccc1O2)c1ccccc1` (configuration not stated), “inactive”; as for `CN1OC[C@@H]2CN(C(=O)C(C)(C)C)[C@H](c3cccc(Oc4ccccc4)c3)C[C@@H]21`, “inactive”.
For `O=C(c1cc(COc2cccc3cccnc23)on1)N1CCC[C@H]1CO` the value was “inactive”; for `C=CCc1cc(Cl)ccc1OC(=O)Nc1cccc(Cl)c1`, “inactive”; for `COc1ccc2[nH]c3c(N4CCC(O)(c5cccc(C(F)(F)F)c5)CC4)ncnc3c2c1`, “inactive”.
As to `Clc1ccc(CSc2snnc2-c2ccccc2)c(Cl)c1`, the compound was classed as inactive.
For `Cc1ccc(CSc2nnc(-c3ccco3)o2)cc1`, the compound was called inactive.
Turning to `CCCCN(CCCC)CCCN1CC(=O)N2[C@@H](Cc3c([nH]c4ccccc34)C2(C)C)C1=O`, the compound was called inactive.
Take `CC(C)Cn1c(=O)[nH]c2ccccc21`: the compound was called inactive.
As for `COc1ccc(CCN=C(N)NS(=O)(=O)c2ccc(C)cc2)cc1`, the entry is “inactive”; as for `O=C(NCc1ccco1)c1sc2cccc(F)c2c1Cl`, “inactive”; as for `CCN(CC)C(=O)Cn1cnc2sc(C(=O)Nc3cc(OC)c(OC)c(OC)c3)c(C)c2c1=O`, “inactive”.
For the compound `Cc1cc(NC(=O)CSc2nnc(-c3ccncc3)n2N)ccc1Br`, the compound was called inactive.
On to `CCc1ccc(NC(=O)CCNS(=O)(=O)c2cccc3nonc23)cc1`, for which the compound was called inactive.
As to `COc1ccc(NC(=O)c2ccc(S(=O)(=O)N3CCOCC3)o2)cc1`, the compound was called inactive.
For `CCN(CC)c1ccc(NC(=O)c2ccc(Br)o2)cc1`, the outcome was inactive.
For `O=C(O)Cn1c(=O)c2c(c3ccccc31)CCC2` the value was “inactive”.
For `CS(=O)(=O)N1CCN(c2ccccc2NC(=O)CSc2ccc(Cl)cc2)CC1` the value was “inactive”; for `Cn1cccc1Cc1nnc(SCC(N)=O)n1CCc1ccccc1`, “inactive”.
Consider `CC[C@H](C)[C@H](NC(N)=O)C(=O)NCCc1ccc(OC)cc1`, for which the compound was classed as inactive.
For `Cc1c(C)n(CC(O)CN2CCCCCC2)c2ccccc12` (configuration not stated) the value was “inactive”.
